# Several values for one entry are separate records, joined by “and”; a condition that tells them apart may be missing. Equal values may be shown once. Out of some 5,500 compounds screened, about 2,000 (36%) were called active. About 18% were inconclusive and are not listed. This is one part of the list. Unmarked numbers belong to inactive results. Cut-off read from the data, not from the text of the source: active = normalized growth mostly below about 0.91 (no sharp cut-off); inconclusive = no clear call, values can overlap the other calls; inactive = mostly above about 0.92.
# Experiment: chemical genetic growth profiling, strain panel (AID 1159580);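 note: tested at 20 µM; growth read once vehicle control cultures reached saturation at 30 °C; 1 = growth at the plate median or of vehicle wells; lower values mean less growth of the strain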
# Conditions: growth OD
smiles,measurement,setting,value
CO[C@@H]1C[C@H](O[C@H]2CC[C@]3(C)C4CC[C@]5(C)[C@@H](C6=CC(=O)OC6)CC[C@]5(O)[C@@H]4CC[C@]3(O)C2)O[C@H](C)[C@@H]1O (some centres not stated),normalized growth,"S. cerevisiae deletion strains, locus YAL013W, strain DEP1, stronger effect = lower value",0.869 (active)
same,normalized growth,"S. cerevisiae deletion strains, locus YBR021W, strain FUR4, stronger effect = lower value",0.961
same,normalized growth,"S. cerevisiae deletion strains, locus YBR229C, strain ROT2, stronger effect = lower value",1
same,normalized growth,"S. cerevisiae deletion strains, locus YCL029C, strain bik1, stronger effect = lower value",1.02
same,normalized growth,"S. cerevisiae deletion strains, locus YDL035C, strain GPR1, stronger effect = lower value",0.905
same,normalized growth,"S. cerevisiae deletion strains, locus YDL074C, strain BRE1, stronger effect = lower value",0.987
same,normalized growth,"S. cerevisiae deletion strains, locus YDL101C, strain DUN1, stronger effect = lower value",1.02
same,normalized growth,"S. cerevisiae deletion strains, locus YDL134C, strain PPH21, stronger effect = lower value",1
same,normalized growth,"S. cerevisiae deletion strains, locus YDL185W, strain tfp1, stronger effect = lower value",1.05
same,normalized growth,"S. cerevisiae deletion strains, locus YDL192W, strain arf1, stronger effect = lower value",0.888 (active)
same,normalized growth,"S. cerevisiae deletion strains, locus YDR101C, strain arx1, stronger effect = lower value",1.01
same,normalized growth,"S. cerevisiae deletion strains, locus YDR162C, strain NBP2, stronger effect = lower value",0.881
same,normalized growth,"S. cerevisiae deletion strains, locus YDR318W, strain mcm21, stronger effect = lower value",0.987
same,normalized growth,"S. cerevisiae deletion strains, locus YDR388W, stronger effect = lower value",1
same,normalized growth,"S. cerevisiae deletion strains, locus YDR502C, strain sam2, stronger effect = lower value",0.893 (active)
same,normalized growth,"S. cerevisiae deletion strains, locus YEL061C, strain CIN8, stronger effect = lower value",1.01
same,normalized growth,"S. cerevisiae deletion strains, locus YER110C, stronger effect = lower value",1.02
same,normalized growth,"S. cerevisiae deletion strains, locus YER155C, strain BEM2, stronger effect = lower value",1.01
same,normalized growth,"S. cerevisiae deletion strains, locus YER167W, strain BCK2, stronger effect = lower value",0.95
same,normalized growth,"S. cerevisiae deletion strains, locus YGL078C, strain dbp3, stronger effect = lower value",0.96
same,normalized growth,"S. cerevisiae deletion strains, locus YGL086W, strain mad1, stronger effect = lower value",0.935
same,normalized growth,"S. cerevisiae deletion strains, locus YGL248W, strain PDE1, stronger effect = lower value",1.02
same,normalized growth,"S. cerevisiae deletion strains, locus YGR078C, strain PAC10, stronger effect = lower value",0.926
same,normalized growth,"S. cerevisiae deletion strains, locus YGR135W, strain pre9, stronger effect = lower value",0.865 (active)
same,normalized growth,"S. cerevisiae deletion strains, locus YGR252W, strain gcn5, stronger effect = lower value",0.844
same,normalized growth,"S. cerevisiae deletion strains, locus YHR030C, strain SLT2, stronger effect = lower value",1.02 and 1.05
same,normalized growth,"S. cerevisiae deletion strains, locus YHR079C, strain IRE1 (second series), stronger effect = lower value",1.02
same,normalized growth,"S. cerevisiae deletion strains, locus YHR079C, strain IRE1, stronger effect = lower value",1.07
same,normalized growth,"S. cerevisiae deletion strains, locus YHR094C, strain hxt1, stronger effect = lower value",1.02
same,normalized growth,"S. cerevisiae deletion strains, locus YHR129C, strain ARP1, stronger effect = lower value",1.01
same,normalized growth,"S. cerevisiae deletion strains, locus YHR200W, strain rpn10, stronger effect = lower value",0.92 (active)
same,normalized growth,"S. cerevisiae deletion strains, locus YIL066C, strain RNR3, stronger effect = lower value",0.956
same,normalized growth,"S. cerevisiae deletion strains, locus YIL073C, strain SPO22, stronger effect = lower value",1.04
same,normalized growth,"S. cerevisiae deletion strains, locus YIL125W, strain kgd1, stronger effect = lower value",0.926 (active)
same,normalized growth,"S. cerevisiae deletion strains, locus YIR030C, strain dcg1, stronger effect = lower value",1.01
same,normalized growth,"S. cerevisiae deletion strains, locus YJL095W, strain BCK1, stronger effect = lower value",1.03 and 1.05
same,normalized growth,"S. cerevisiae deletion strains, locus YJL134W, strain LCB3, stronger effect = lower value",1.01
same,normalized growth,"S. cerevisiae deletion strains, locus YJL168C, strain set2, stronger effect = lower value",1.02
same,normalized growth,"S. cerevisiae deletion strains, locus YJL187C, strain SWE1 (second series), stronger effect = lower value",1.04
same,normalized growth,"S. cerevisiae deletion strains, locus YJR043C, strain POL32, stronger effect = lower value",0.949
same,normalized growth,"S. cerevisiae deletion strains, locus YJR066W, strain TOR1, stronger effect = lower value",0.987
same,normalized growth,"S. cerevisiae deletion strains, locus YJR075W, strain HOC1, stronger effect = lower value",0.901
same,normalized growth,"S. cerevisiae deletion strains, locus YKL009W, strain mrt4, stronger effect = lower value",0.917
same,normalized growth,"S. cerevisiae deletion strains, locus YKL068W, stronger effect = lower value",0.996
same,normalized growth,"S. cerevisiae deletion strains, locus YKL085W, strain MDH1 (second series), stronger effect = lower value",0.897 (active)
same,normalized growth,"S. cerevisiae deletion strains, locus YKL085W, strain MDH1, stronger effect = lower value",0.897 (active)
same,normalized growth,"S. cerevisiae deletion strains, locus YKR001C, strain vps1, stronger effect = lower value",0.76 (active)
same,normalized growth,"S. cerevisiae deletion strains, locus YLR039C, strain RIC1, stronger effect = lower value",0.887
same,normalized growth,"S. cerevisiae deletion strains, locus YLR058C, strain SHM2, stronger effect = lower value",1.01
same,normalized growth,"S. cerevisiae deletion strains, locus YLR102C, strain apc9, stronger effect = lower value",1.03
same,normalized growth,"S. cerevisiae deletion strains, locus YLR113W, strain HOG1, stronger effect = lower value",0.964
same,normalized growth,"S. cerevisiae deletion strains, locus YLR262C, strain YPT6, stronger effect = lower value",0.879
same,normalized growth,"S. cerevisiae deletion strains, locus YLR268W, strain sec22, stronger effect = lower value",0.95
same,normalized growth,"S. cerevisiae deletion strains, locus YLR330W, strain CHS5, stronger effect = lower value",1.01
same,normalized growth,"S. cerevisiae deletion strains, locus YLR342W, strain FKS1 (second series), stronger effect = lower value",0.953
same,normalized growth,"S. cerevisiae deletion strains, locus YLR371W, strain rom2, stronger effect = lower value",1.05
same,normalized growth,"S. cerevisiae deletion strains, locus YLR418C, strain cdc73, stronger effect = lower value",0.651 (active)
same,normalized growth,"S. cerevisiae deletion strains, locus YML016C, strain PPZ1, stronger effect = lower value",1
same,normalized growth,"S. cerevisiae deletion strains, locus YML032C, strain rad52, stronger effect = lower value",0.988
same,normalized growth,"S. cerevisiae deletion strains, locus YML124C, strain tub3, stronger effect = lower value",1.02
same,normalized growth,"S. cerevisiae deletion strains, locus YMR078C, strain ctf18, stronger effect = lower value",1.02
same,normalized growth,"S. cerevisiae deletion strains, locus YMR223W, strain ubp8, stronger effect = lower value",0.889 (active)
same,normalized growth,"S. cerevisiae deletion strains, locus YMR263W, strain SAP30, stronger effect = lower value",1.02
same,normalized growth,"S. cerevisiae deletion strains, locus YMR307W, strain GAS1, stronger effect = lower value",0.815
same,normalized growth,"S. cerevisiae deletion strains, locus YNL067W, strain RPL9B, stronger effect = lower value",0.99
same,normalized growth,"S. cerevisiae deletion strains, locus YNL128W, strain TEP1, stronger effect = lower value",0.925
same,normalized growth,"S. cerevisiae deletion strains, locus YNL153C, strain GIM3, stronger effect = lower value",1.03
same,normalized growth,"S. cerevisiae deletion strains, locus YNL183C, strain NPR1, stronger effect = lower value",0.988
same,normalized growth,"S. cerevisiae deletion strains, locus YNL233W, strain BNI4, stronger effect = lower value",0.941
same,normalized growth,"S. cerevisiae deletion strains, locus YNL250W, strain rad50, stronger effect = lower value",0.964
same,normalized growth,"S. cerevisiae deletion strains, locus YNL271C, strain bni1, stronger effect = lower value",0.999
same,normalized growth,"S. cerevisiae deletion strains, locus YNL298W, strain CLA4, stronger effect = lower value",0.944
same,normalized growth,"S. cerevisiae deletion strains, locus YNL307C, strain MCK1, stronger effect = lower value",1.02
same,normalized growth,"S. cerevisiae deletion strains, locus YNL322C, strain KRE1, stronger effect = lower value",0.999
same,normalized growth,"S. cerevisiae deletion strains, locus YNR052C, strain pop2, stronger effect = lower value",1.02
same,normalized growth,"S. cerevisiae deletion strains, locus YOL012C, strain htz1",2.27
same,normalized growth,"S. cerevisiae deletion strains, locus YOL147C, strain pex11, stronger effect = lower value",1.02
same,normalized growth,"S. cerevisiae deletion strains, locus YOR061W, strain CKA2, stronger effect = lower value",1.01
same,normalized growth,"S. cerevisiae deletion strains, locus YOR069W, strain VPS5, stronger effect = lower value",1.01
same,normalized growth,"S. cerevisiae deletion strains, locus YOR136W, strain idh2, stronger effect = lower value",0.983
same,normalized growth,"S. cerevisiae deletion strains, locus YOR144C, strain elg1, stronger effect = lower value",1.01
same,normalized growth,"S. cerevisiae deletion strains, locus YOR184W, strain ser1, stronger effect = lower value",0.606 (active)
same,normalized growth,"S. cerevisiae deletion strains, locus YOR231W, strain MKK1, stronger effect = lower value",1.05
same,normalized growth,"S. cerevisiae deletion strains, locus YOR316C, strain cot1, stronger effect = lower value",1.02
same,normalized growth,"S. cerevisiae deletion strains, locus YPL055C, strain LGE1, stronger effect = lower value",0.877
same,normalized growth,"S. cerevisiae deletion strains, locus YPL256C, strain CLN2, stronger effect = lower value",1.11
same,normalized growth,"S. cerevisiae deletion strains, locus YPR119W, strain clb2, stronger effect = lower value",1.02
same,normalized growth,"S. cerevisiae deletion strains, locus YPR141C, strain kar3, stronger effect = lower value",1.02
same,normalized growth,"S. cerevisiae deletion strains, locus YPR163C, strain tif3, stronger effect = lower value",0.993
same,normalized growth,"S. cerevisiae deletion strains, locus YPR167C, strain met16, stronger effect = lower value",0.934
same,normalized growth,"S. cerevisiae deletion strains, strain wtn01, stronger effect = lower value",0.921
same,normalized growth,"S. cerevisiae strains, strain wild type, stronger effect = lower value",0.899 (active)
